Results taken from PubChem BioAssay (EPA / NIEHS).
Where “and” joins values, the source holds several entries; their conditions need not be identical. Equal entries are not always repeated. Inconclusive results are not listed. Calls of active or inactive are those of the source. Rule for the calls, unless noted: active = hit-call score of the fitted dose curve at least 0.9, where 1 is the maximum; inactive = score below 0.9.

Columns and labels:
[1] = target: Nucleoli Translocation, AR (gene 367) (UniProt P10275); experiment: UPITT_HCI_U2OS_AR_TIF2_Nucleoli_Antagonist: University of Pittsburgh U2OS Androgen Receptor-Transcriptional Intermediary Factor 2 (AR-TIF2) Antagonism High Content Imaging Assay for Nucleoli Translocation (AID 2283997; active = hit-call score of the fitted dose curve at least 0.9, where 1 is the maximum)
Sequence of Nucleoli Translocation, AR (gene 367) (P10275 whole entry, looked up): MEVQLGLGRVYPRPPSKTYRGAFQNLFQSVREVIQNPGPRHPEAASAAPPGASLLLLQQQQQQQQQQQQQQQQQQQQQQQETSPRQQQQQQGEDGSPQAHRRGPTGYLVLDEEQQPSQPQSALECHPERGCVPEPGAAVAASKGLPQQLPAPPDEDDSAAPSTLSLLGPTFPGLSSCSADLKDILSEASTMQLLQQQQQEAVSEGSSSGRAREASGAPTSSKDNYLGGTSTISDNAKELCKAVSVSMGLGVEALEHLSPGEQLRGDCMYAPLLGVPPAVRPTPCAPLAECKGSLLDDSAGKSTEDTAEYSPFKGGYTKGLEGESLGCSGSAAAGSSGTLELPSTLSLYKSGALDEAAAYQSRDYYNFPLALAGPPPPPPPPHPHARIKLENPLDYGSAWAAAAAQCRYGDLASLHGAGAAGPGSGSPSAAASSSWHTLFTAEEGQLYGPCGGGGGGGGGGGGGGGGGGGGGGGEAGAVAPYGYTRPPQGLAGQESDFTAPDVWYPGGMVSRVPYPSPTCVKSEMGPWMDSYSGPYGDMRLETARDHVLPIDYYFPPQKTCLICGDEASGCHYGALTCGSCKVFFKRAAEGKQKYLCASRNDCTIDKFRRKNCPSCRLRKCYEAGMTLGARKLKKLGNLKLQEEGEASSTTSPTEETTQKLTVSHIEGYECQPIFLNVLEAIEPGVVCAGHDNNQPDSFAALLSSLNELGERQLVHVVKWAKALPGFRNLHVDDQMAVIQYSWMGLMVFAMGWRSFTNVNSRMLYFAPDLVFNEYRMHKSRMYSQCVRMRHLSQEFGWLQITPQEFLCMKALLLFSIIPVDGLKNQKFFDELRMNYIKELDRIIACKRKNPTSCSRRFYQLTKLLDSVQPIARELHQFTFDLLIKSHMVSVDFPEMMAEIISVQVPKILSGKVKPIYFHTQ
How it was run: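 An antagonist-mode imaging screen: engineered U2OS (AR-RFP, TIF2-GFP) exposed to 20 uM compound, 0.2% DMSO. Activity reflects nucleolar red fluorescence change relative to DHT baseline.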

[2] = CCTE_Harrill_HTTr_Viability_PRF_DMEM_12hr: (Pilot) CCTE's 12-hour Cell Viability Assessment for the High-Throughput Transcriptomics (HTTr) Platform, in MCF-7 cells cultured in phenol red-free DMEM + 10% charcoal-stripped fetal bovine serum, Harrill Lab (AID 2283977)
How it was run: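 Membrane integrity was scored via propidium iodide dye exclusion imaging, fitted in both directions relative to DMSO. Compounds ran as eight-point dilutions for 12 hours on MCF-7 grown in phenol red-free DMEM plus 10% charcoal-stripped serum.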

[3] = CCTE_Harrill_HTTr_Viability_PRF_DMEM_24hr: (Pilot) CCTE's 24-hour Cell Viability Assessment for the High-Throughput Transcriptomics (HTTr) Platform, in MCF-7 cells cultured in phenol red-free DMEM + 10% charcoal-stripped fetal bovine serum, Harrill Lab (AID 2283980)
How it was run: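 Propidium iodide exclusion imaged at 24 h after dosing scores viability; cells were MCF-7 grown in phenol red-free DMEM plus 10% charcoal-stripped serum, tested in eight concentrations, fitted in both directions against DMSO.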

[4] = CCTE_Harrill_HTTr_Apoptosis_DMEM_6hr: (Pilot) CCTE's 6-hour Apoptosis Assessment for the High-Throughput Transcriptomics (HTTr) Platform, in MCF-7 cells cultured in DMEM + 10% fetal bovine serum, Harrill Lab (AID 2283981)
How it was run: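 MCF-7 cells grown in DMEM + 10% FBS were exposed for 6 hours to an eight-point dilution series. CellEvent Caspase 3/7 Green signal was imaged; activity fitted bidirectionally against DMSO.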

[5] = CCTE_Harrill_HTTr_Apoptosis_DMEM_12hr: (Pilot) CCTE's 12-hour Apoptosis Assessment for the High-Throughput Transcriptomics (HTTr) Platform, in MCF-7 cells cultured in DMEM + 10% fetal bovine serum, Harrill Lab (AID 2283982)
From the text: (§1) This is a cell-based assay that evaluates apoptosis using high content imaging to evaluate activation of caspase-3/7 using the CellEvent Caspase 3/7 Green detection reagent in 384-well format.One of seven assay components measured from the CCTE_Harrill_HTTr_Apoptosis assay. This was part of a pilot experiment. This is a cell-based assay that evaluates apoptosis in MCF-7 cells cultured in DMEM + 10% fetal bovine serum. High content imaging is used to evaluate activation of caspase-3/7 using the CellEvent Caspase 3/7 Green detection reagent. Measurements are taken at 12 hours after chemical dosing in 384-well format.The assay component endpoint CCTE_Harrill_HTTr_Apoptosis_DMEM_12hr was analyzed with bidirectional fitting relation to DMSO as the negative control and baseline of activity. Using a type of viability reporter, gain-of-signal activity can be used to evaluate activation of caspase-3/7 using the CellEvent Caspase 3/7 Green detection reagent to understand changes in apoptosis. To generalize the intended target to other relatable targets, this assay endpoint is annotated to cell cycle, where the subfamily is apoptosis.
Chemicals were tested in MCF7 cells in an eight point dilution series with a twelve hour exposure duration.

[6] = CCTE_Harrill_HTTr_Apoptosis_DMEM_24hr: (Pilot) CCTE's 24-hour Apoptosis Assessment for the High-Throughput Transcriptomics (HTTr) Platform, in MCF-7 cells cultured in DMEM + 10% fetal bovine serum, Harrill Lab (AID 2283983)
From the text: as §1, with “24” for “12”, “CCTE_Harrill_HTTr_Apoptosis_DMEM_24hr” for “CCTE_Harrill_HTTr_Apoptosis_DMEM_12hr”
Chemicals were tested in MCF7 cells in an eight point dilution series with a twenty-four hour exposure duration.

[7] = CCTE_Harrill_HTTr_Apoptosis_PRF_DMEM_6hr: (Pilot) CCTE's 6-hour Apoptosis Assessment for the High-Throughput Transcriptomics (HTTr) Platform, in MCF-7 cells cultured phenol red-free DMEM + 10% charcoal-stripped fetal bovine serum, Harrill Lab (AID 2283984)
How it was run: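 Caspase-3/7 activity (CellEvent Green) read by high-content imaging 6 h after dosing, eight concentrations. Cells: MCF-7, phenol red-free DMEM with 10% charcoal-stripped serum. Curves fit both directions against DMSO.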

[8] = CCTE_Harrill_HTTr_Apoptosis_PRF_DMEM_24hr: (Pilot) CCTE's 24-hour Apoptosis Assessment for the High-Throughput Transcriptomics (HTTr) Platform, in MCF-7 cells cultured in phenol red-free DMEM + 10% charcoal-stripped fetal bovine serum, Harrill Lab (AID 2283986)
How it was run: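 Eight concentrations tested for 24 h on MCF-7 grown in charcoal-stripped serum, phenol red-free DMEM. High content imaging of CellEvent Caspase 3/7 Green signal gives apoptosis read-out, fitted both ways relative to DMSO.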

DIO1 (gene 1733) = experiment: CCTE_GLTED_hDIO1: CCTE's human Deiodinase 1 (DIO1) Inhibition Assay, Great Lakes Toxicology and Ecology Division (GLTED) Lab (AID 2283987; active = hit-call score of the fitted dose curve at least 0.9, where 1 is the maximum;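 note: isolated human DIO1 enzyme in a cell-free setup rather than cells; enzyme activity read as free iodide liberated from substrate via Sandell-Kolthoff colorimetry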)
How it was run: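 Steps: human DIO1 enzyme plus test chemical, 3 h incubation; free iodide then quantified in a second Sandell-Kolthoff step by absorbance. DMSO served as negative control and baseline.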

[9] = TOX21_TR_RXR_BLA_Antagonist_Followup_viability: Viability Assessment in the Tox21 Thyroid Hormone Receptor beta Retinoid X Receptor alpha (RXRa) Antagonism Beta-lactamase (BLA) Follow-Up Assay (AID 2283979; active = hit-call score of the fitted dose curve at least 0.9, where 1 is the maximum)
How it was run: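 RXRa-UAS-bla HEK293T cells seeded 2,500/well in phenol red-free DMEM with 2% charcoal-stripped FBS, attached 5 h, then exposed to compounds at 11 concentrations in triplicate for 16 h at 37C/5% CO2. Viability read by CellTiter-Glo ATP luminescence; bidirectional fit versus DMSO.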

CC(=O)S[C@@H]1CC2=CC(=O)CC[C@]2(C)[C@H]2CC[C@@]3(C)[C@@H](CC[C@@]34CCC(=O)O4)[C@H]12
outcome [1]: inactive

COC(=O)CSc1cc(N=c2sc(=O)n3n2CCCC3)c(F)cc1Cl
outcome [1]: inactive

O=C(c1ccccc1)C1CCCCC1
outcome [1]: inactive

CN(C)C(=O)Nc1ccc(Cl)c(Cl)c1
outcome [1]: inactive

S=C([S-])NCCNC(=S)[S-].[Mn+2]
outcome [2]: inactive | outcome [3]: inactive | outcome [4]: inactive | outcome [5]: inactive | outcome [6]: inactive | outcome [7]: inactive | outcome [8]: inactive | AC50 (DIO1 (gene 1733)): 35.7 µM (active)

C=CCOC(Cn1ccnc1)c1ccc(Cl)cc1Cl (stereo not drawn)
outcome [2]: inactive | outcome [3]: inactive | outcome [4]: inactive | outcome [5]: inactive | outcome [6]: inactive | outcome [7]: inactive | outcome [8]: inactive

Cc1nn(C)c(Oc2ccccc2)c1C=NOCc1ccc(C(=O)OC(C)(C)C)cc1
outcome [2]: inactive | outcome [3]: inactive | outcome [4]: inactive | outcome [5]: inactive | outcome [6]: inactive | outcome [7]: inactive | outcome [8]: inactive | outcome [1]: inactive

c1ccc2[nH]c(-c3cscn3)nc2c1
outcome [1]: inactive

CC(C)(c1ccc(O)cc1)c1ccc(O)cc1
outcome [2]: inactive | outcome [3]: inactive | outcome [4]: inactive | outcome [5]: inactive | outcome [6]: inactive | outcome [7]: inactive | outcome [8]: inactive | AC50 [1]: 12.9 µM (active)

N[C@@H](Cc1cc(I)c(Oc2ccc(O)c(I)c2)c(I)c1)C(=O)O
outcome [2]: inactive | outcome [3]: inactive | outcome [4]: inactive | outcome [5]: inactive | outcome [6]: inactive | outcome [7]: inactive | outcome [8]: inactive

CCCN(CCC)C(=O)SCC
outcome [1]: inactive

CCSC(=O)N(CC(C)C)CC(C)C
outcome [1]: inactive

N#CSCSc1nc2ccccc2s1
AC50 [1]: 9.92 µM (active)

S=C(S)NCCNC(=S)S.[Mn+2].[S-]C([S-])=NCCN=C([S-])[S-].[Zn+2]
AC50 (DIO1 (gene 1733)): 29.5 µM (active) and 50 µM (active)

C[C@]12C[C@H](O)[C@H]3[C@@H](CCC4=CC(=O)CC[C@@]43C)[C@@H]1CC[C@@H]2C(=O)CO
outcome [9]: inactive

C[C@]12CC[C@@H]3c4ccc(O)cc4C[C@@H](CCCCCCCCCS(=O)CCCC(F)(F)C(F)(F)F)[C@H]3[C@@H]1CC[C@@H]2O (stereo partly drawn)
outcome [2]: inactive | outcome [9]: inactive | outcome [3]: inactive | outcome [4]: inactive | outcome [5]: inactive | outcome [6]: inactive | outcome [7]: inactive | outcome [8]: inactive | outcome [1]: inactive

CC(C)CCCCCCc1ccc(O)cc1
AC50 [2]: 69.2 µM (active) | AC50 [3]: 64.3 µM (active) | outcome [4]: inactive | AC50 [5]: 63.2 µM (active) | AC50 [6]: 77.5 µM (active) | outcome [7]: inactive | AC50 [8]: 77.2 µM (active) | AC50 (DIO1 (gene 1733)): 49.4 µM (active)

O=C(O)C1(C(=O)Nc2ccc(Cl)cc2Cl)CC1
outcome [1]: inactive

CC(=O)[C@H]1CC[C@H]2[C@@H]3CCC4=CC(=O)CC[C@]4(C)[C@H]3CC[C@]12C
outcome [9]: inactive

CC1(C)C(C=C(Cl)Cl)C1C(=O)OCc1cccc(Oc2ccccc2)c1 (stereo not drawn)
outcome [1]: inactive

CCCOC(=O)c1ccc(C(=O)OCCC)nc1
outcome [1]: inactive

O=C(c1ccc(O)cc1O)c1ccc(O)cc1O
AC50 [1]: 10.1 µM (active)

CSC(=O)c1cccc2nnsc12
AC50 [1]: 50 µM (active)

CCCCOCCOCCOCc1cc2c(cc1CCC)OCO2
outcome [1]: inactive

CCOC(=O)C(C)Oc1ccc(Oc2nc3ccc(Cl)cc3o2)cc1 (stereo not drawn)
outcome [1]: inactive
